Assay outcomes: PubChem BioAssay, The Scripps Research Institute Molecular Screening Center
Rows were chosen to be rich in hits. Some 3.4% of all compounds tested hit in one or more screens of this group.
TEAD-YAP inh: TEAD-YAP interaction inhibition; 640,000 tested, 1.4% active; HEK-TIYL cells, TEAD-Gal4/YAP UAS-luciferase luminescence; AID 1259422; inhibition, % at 9.12 µM; in the data active means inhibition above about 32%;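 further: 0% = median of test compound wells and 100% = reference inhibitor wells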
GPR151 activ: human GPR151 activation | Q8TDV0 | PathHunter beta-arrestin GPR151 cells, luminescence | activation, % at 11.2 µM | 650,000 tested, 1% active; in the data active means activation above about 4.9%;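 further: 0% = median of compound wells and 100% = cells with positive control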
FBW7 activator: activators of human E3 ligase FBW7; AID 1259310; normalized activity (activation), % at 26.1 µM; AlphaScreen FBW7–phospho-cyclin E peptide binding, activator screen; 650,000 tested, 0.13% active; Q969H0; in the data active means normalized activity above about 1.9%;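 further: purified mutant Fbw7 with reduced substrate affinity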
MITF inh: inhibitors of human MITF. AID 1259374. 650,000 tested, 0.91% active. inhibition, % at 2.6 µM. AlphaScreen MITF homodimerization, bead proximity signal; in the data active means inhibition above about 50%;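 further: 0% = vehicle wells with protein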
Target sequence (O75030 whole entry, looked up): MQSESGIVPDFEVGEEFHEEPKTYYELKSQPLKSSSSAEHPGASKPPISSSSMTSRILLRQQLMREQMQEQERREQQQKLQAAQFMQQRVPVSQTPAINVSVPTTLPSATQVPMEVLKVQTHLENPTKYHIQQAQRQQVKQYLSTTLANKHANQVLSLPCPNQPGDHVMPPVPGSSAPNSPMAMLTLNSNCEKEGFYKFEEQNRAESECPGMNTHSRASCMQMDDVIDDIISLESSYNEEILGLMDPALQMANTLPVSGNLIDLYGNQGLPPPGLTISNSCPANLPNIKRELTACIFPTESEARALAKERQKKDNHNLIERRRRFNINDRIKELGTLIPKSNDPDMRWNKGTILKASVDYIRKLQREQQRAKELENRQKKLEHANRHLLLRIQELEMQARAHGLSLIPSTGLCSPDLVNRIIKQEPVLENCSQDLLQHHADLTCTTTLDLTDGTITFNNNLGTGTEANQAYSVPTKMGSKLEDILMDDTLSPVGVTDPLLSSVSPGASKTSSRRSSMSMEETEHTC
MITF confirm: human MITF inhibition, confirmation | shares compounds with MITF inh | AlphaScreen MITF homodimerization, biotin/His-MITF beads | inhibition, % at 2.6 µM | 4,700 tested, 16% active;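 active means inhibition above a cutoff derived from the DMSO control wells, cut at about 28% in these data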;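 further: 0% = MITF dimer wells with DMSO only; inhibitors lower the bead chemiluminescence by keeping MITF from dimerizing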
AlphaScreen DR: counter-screen: compounds optically interfering with AlphaScreen; shares compounds with MITF inh; AlphaScreen optical interference counterscreen, cell-free; IC50, µM; 480 tested, 6% active; call rule not given here
AS interf ctr: AlphaScreen optical interference, counter-screen. shares compounds with MITF inh. LysRS AlphaScreen counterscreen, signal interference, triplicate. inhibition, % at 2.6 µM. 4,700 tested, 7.6% active;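 active means inhibition above a cutoff derived from the DMSO control wells, cut at about 30% in these data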
Active calls of the source: *; · = no result given.

SMILES	TEAD-YAP inh	GPR151 activ	FBW7 activator	MITF inh	MITF confirm	AS interf ctr	others
CN(CCC(N)=O)Cc1ccc(F)cc1	11	-3	0	56*	-12	-8
CCCCOC(=O)COc1ccc2c(=O)c(Oc3ccc(OC)cc3)coc2c1	-9	-1	0	-1	·	·
C=CCc1cc(OC)ccc1OCCCCN1CCN(C)CC1	-3	-1	0	76*	-13	0
CC(C)CC(=O)N1CCN(C2CCC(C)CC2)CC1 (stereo not drawn)	2	-2	0	59*	-2	12
COC(=O)c1ccccc1OCCCOc1cccc2cccnc12	-37	0	0	68*	4	17
O=C(OC1CCOC1=O)c1cc(-c2ccco2)nc2ccccc12 (stereo not drawn)	-11	0	0	75*	76*	3	AlphaScreen DR=>7.2
CCN(CCN(C)C)Cc1ccc(Cl)cc1Cl	-6	0	0	56*	-5	-5
COc1ccc(NS(=O)(=O)c2ccc(I)cc2)cc1	5	-1	0	15	·	·
NCC1OC(=O)C(Oc2ccccc2)=C1Br (stereo not drawn)	15	0	-1	59*	77*	-18	AlphaScreen DR=>6.5
CCOc1ccc(C(=O)Nc2sc3c(c2C(N)=O)CC(C)(C)NC3(C)C)cc1	-5	4	0	1	·	·
c1ccc(OCCNc2nc(Nc3ccccn3)nc3c2ncn3-c2ccsc2)cc1	11	0	0	3	·	·
CCS(=O)(=O)N1CCN(Cc2cc(Br)ccc2OC)CC1	23	0	0	52*	10	14
Cc1ccnc(NC(=O)CCCCCNC(=O)C(F)(F)F)c1	3	-2	1	6	·	·
Cn1c(CN2CCN(C(=O)CN3C(=O)CCC3=O)CC2)nc2ccccc21	0	3	0	54*	2	12
COCCCNC(=O)/C(C#N)=C/c1ccc(-c2ccc(C(=O)O)c(Cl)c2)o1	2	2	0	63*	67*	-4	AlphaScreen DR=>6.5
COCCCNCCOc1ccc(C(C)C)c(C)c1	-11	0	0	60*	-1	6
COc1ccccc1OCCN1CCOCC1	-4	-1	0	54*	6	9
CC[C@H](C)[C@@H]1NC(=O)[C@@H]2C[C@H](NC(=O)Nc3cccc(Cl)c3Cl)CN2C1=O	12	-2	0	19	·	·
O=C(NC1CC1)C1CCN(c2ccc(-c3ccccc3)nn2)CC1	10	-5	0	-1	·	·
CCc1ccccc1NC(=O)CCCN1C(=S)NC(C)(C)CC1C (stereo not drawn)	5	0	0	-3	·	·
CCNC(=O)N1CCN(Cc2nc3ccccc3[nH]2)CC1	-2	-1	0	8	·	·
O=C1NC(=O)N(Cc2ccco2)C(=O)/C1=C\c1ccc(-c2ccc(C(=O)O)cc2)o1	-2	-1	0	52*	·	·
FC(F)(F)c1ccccc1CN1CCN(c2ncccn2)CC1	7	1	0	51*	15	7
Cc1cc(-c2ccc(Br)cc2)c(C#N)c(N)n1	-4	4	0	-11	·	·
OC1CCN(c2ccnc3c(-c4ccc(F)c(Cl)c4)cnn23)CC1	-56	-2	0	-22	·	·
SMILES	TEAD-YAP inh	GPR151 activ	FBW7 activator	MITF inh	MITF confirm	AS interf ctr	others
C1=CC2CC1CC2CN1CCN(Cc2ccc3c(c2)OCO3)CC1 (stereo not drawn)	-17	-1	0	58*	-5	-3
Cc1ncc(CO)c(/C=N/NC(=O)c2ccc(Cl)cc2O)c1O	-2	1	0	60*	9	32*
NCc1nc2ccc(Cc3ccc4nc(CN)[nH]c4c3)cc2[nH]1	-4	-1	0	105*	84*	100*
CCN1CCN(C2CCN(S(=O)(=O)c3ccc4c(c3)OCCO4)CC2)CC1	-5	2	0	7	·	·
COc1ccccc1NC(=O)CC(NCc1ccco1)C(=O)O (stereo not drawn)	10	-1	0	15	·	·
O=C(Nc1ccc([N+](=O)[O-])cc1Cl)NC1(C(F)(F)F)Oc2ccccc2O1	18	1	0	2	·	·
c1ccc(CN2CCN(Cc3cccc4ccccc34)CC2)nc1	7	5	0	64*	4	7
CC1CC(C)CN(C(=O)CCC(=O)N2CCOc3ccccc32)C1 (stereo not drawn)	-1	-1	0	-2	·	·
c1ccc2c(-c3csc(NCC4CCCO4)n3)c[nH]c2c1 (stereo not drawn)	-10	0	0	-6	·	·
Oc1ccc(-c2ncccn2)cc1CN1CCN(c2ccccc2F)CC1	1	1	0	7	·	·
C=CCOc1ccccc1CNC1CCN(Cc2ccccc2)CC1	4	-1	0	53*	14	18
CCCNC(=O)c1cnc(-c2ccc(N3CCOCC3)nc2)s1	0	0	0	1	·	·
CCCCN(Cc1ccco1)C(=O)C(=O)Nc1ccc2nc3n(c(=O)c2c1)CCCCC3	-2	-1	1	76*	8	21
Cn1c(SCc2cc(=O)oc3cc(O)c(O)cc23)nc2ccccc21	-4	-3	0	42	·	·
COc1ccc(NC(=S)Nc2ccccn2)cc1	-71	0	0	-7	·	·
O=C1/C(=C\N(C(=O)c2ccccc2)c2ccccc2)Sc2ccccc21	3	-3	0	-1	·	·
COc1ccc(OCC2c3cc(OC)c(OC)cc3CCN2C(=O)c2ccc([N+](=O)[O-])cc2)cc1 (stereo not drawn)	-11	0	0	-17	·	·
CC(=O)N(C)c1ccc(OCC(O)CN2CCN(Cc3ccccc3)CC2)cc1 (stereo not drawn)	-7	1	0	82*	8	18
COC(=O)c1ccc(OCCN2CCOCC2)cc1	-20	2	0	-5	·	·
CN1CCCN(Cc2ccc([N+](=O)[O-])s2)CC1	0	0	0	52*	4	6
N#CC(C#N)=C(N)/C(C#N)=C/c1ccc([N+](=O)[O-])o1	5	1	-1	84*	67*	6	AlphaScreen DR=>6.5
Cc1cc(C)nc(/N=C(\NC(=O)NC2CCCCC2)Nc2ccccc2)n1	-3	1	0	6	·	·
COc1ccc(NC(C)C(=O)N/N=C/c2cc([N+](=O)[O-])ccc2O)cc1 (stereo not drawn)	8	0	0	33	·	·
COCCCn1c(-c2cccc(OC)c2)nc(=S)c2c1CCCC2	10	-1	0	0	·	·
